TIM10 inh – growth inhibitors of isogenic TIM10 control yeast, primary screen, counter-screen for tim10-1 yeast inhibitor project, luminescence, uHTS. S. cerevisiae TIM10 strain growth, BacTiter-Glo luminescence, 24 h. inhibition, % at 10 µM. actives 1.4% (n = 330,000);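 active = inhibition of 40% or more at the single tested concentration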;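 note: wild-type TIM10 isogenic control strain grown at permissive 25 °C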
tim10-1 inh – growth inhibitors of tim10-1 mutant yeast, primary screen, luminescence, uHTS; S. cerevisiae tim10-1 ts strain growth, BacTiter-Glo, 24 h; inhibition, % at 20 µM; actives 2.2% (n = 330,000); AID 463190, 2010;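 active = inhibition of at least 40%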;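 note: mutant grown at 25 °C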
PfHsp90 yeast 2 – growth inhibition of PfHsp90-expressing yeast, primary screen, antimalarial PfHsp90 inhibitor project, S. cerevisiae, BacTiter-Glo luminescence, single point, set 2 | inhibition, % at 9.4 µM | BacTiter-Glo ATP, 48 h; yeast lacking PDR1 and PDR3 efflux regulators | actives 0.32% (n = 310,000);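 active = every replicate shows inhibition above about 80%, whatever the replicate mean, limit read from the data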
tim23-1 inh – growth inhibitors of tim23-1 mutant yeast, primary screen, luminescence, uHTS | inhibition, % at 20 µM | S. cerevisiae tim23-1 growth, BacTiter-Glo luminescence, 24 h | actives 1.3% (n = 330,000);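 active = growth inhibition of the mutant yeast at or above 50%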;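 note: temperature-sensitive mutant grown at 25 °C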
NALP3 yeast inh – NALP3 inflammasome inhibitors in reconstituted yeast, primary screen, luminescence, uHTS | inhibition, % at 10 µM | actives 0.39% (n = 330,000) | Yeast reconstituted NLRP3/ASC/caspase-1, beta-gal luminescence, 24 h;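 active = inhibition of 50% or more; inactive = inhibition below 50%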
SKKanGAS inh – S. pyogenes SKKanGAS growth inhibitors in kanamycin, primary screen, streptokinase expression inhibitor project, SKKanGAS strain, BacTiter-Glo luminescence; 6 h; inhibition, % at 7.5 µM; actives 1.3% (n = 300,000); AID 1662, 2009;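 active = mean replicate score, as percent of positive control median, at least 50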;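 note: strain carries kanamycin resistance gene driven by streptokinase promoter and grows in 40 µg/ml kanamycin; loss of luminescence reflects streptokinase promoter inhibition or plain growth inhibition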
tim10-1 confirm – growth inhibitors of tim10-1 mutant yeast, confirmation, single concentration, luminescence, S. cerevisiae; inhibition, % at 20 µM; shares compounds with tim10-1 inh; S. cerevisiae tim10-1 ts strain growth, BacTiter-Glo, 24 h; actives 56% (n = 7,400);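 active = inhibition of yeast growth at or above a set limit in either of two repeat tests at 20 µM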;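 note: tim10-1 mutant grown at permissive 25 °C to find synthetic lethal compounds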
Numbers stand for hits; i = inactive; nt = no result shown. Shown are actives, neighbours in structure and some others; about 4.5% of the full set was active somewhere.

SMILES | TIM10 inh | tim10-1 inh | PfHsp90 yeast 2 | tim23-1 inh | NALP3 yeast inh | SKKanGAS inh | tim10-1 confirm
CCOC(=O)c1c(C)[nH]c2cc(Br)c(O)cc12 | i | i | nt | i | i | i | nt
Cc1cccc(C(=O)O/N=C2\CCCc3ccccc32)c1 | i | 44.3 | i | i | i | i | 36.0
COc1ccc(-c2cc(C(=O)N3CCN(c4ccccc4OC)CC3)no2)cc1OC | i | i | i | i | i | i | nt
CC[n+]1c(C)sc2c(C)cc(C)cc21 | i | 42 | i | i | i | i | 34
COC(=O)C1=C(C)N(c2cccc(C)c2)C(=O)/C1=C\c1cccs1 | i | i | i | i | i | i | nt
Cc1cccc(Cc2c(C)nc3c(C(=O)N4CCN(Cc5ccc6c(c5)OCO6)CC4)cnn3c2C)c1 | i | 42 | i | i | i | i | i
CCc1ccc(C(=O)COC(=O)CNC(=O)COc2ccccc2)cc1 | i | 41.6 | i | i | i | i | i
COc1ccccc1N1CCN(CC(=O)Nc2ccc(Cl)c(C(F)(F)F)c2)CC1 | i | 42 | i | i | i | i | 29
Cc1c(/C(O)=C2\C(=O)C(=O)N(CCCN(C)C)C2c2ccco2)cnn1-c1ccccc1 (centres undefined) | nt | nt | i | nt | nt | nt | nt
Cc1ccc(-n2ncc3c(NCc4ccc5c(c4)OCO5)ncnc32)c(C)c1 | i | 41 | i | i | i | i | i
COc1ccccc1C(=O)Nc1nc2cc3c(cc2s1)OCCO3 | i | 43 | i | i | i | i | i
CN(CCCC(=O)O)c1ccc(N=Nc2ccc([N+](=O)[O-])cc2)cc1 | i | 54.0 | i | i | i | i | 44.5
Cc1nnc(SCC(=O)Nc2cc(C(F)(F)F)ccc2N2CCOCC2)o1 | i | i | nt | i | i | i | nt
O=C(N/N=C\c1ccc([N+](=O)[O-])o1)c1cncc(Br)c1 | i | i | i | i | i | i | nt
CSc1ncccc1C(=O)OCC(=O)NC1CCCCC1 | i | i | i | i | i | nt | nt
Clc1nc(-c2ccccc2)cc(-c2ccccc2)n1 | i | 43 | i | i | i | i | i
CCCCCCSC1=C(C#N)C(c2ccc(C)o2)CC(=O)N1 (centres undefined) | i | 41 | i | i | i | i | i
O=C(Oc1ccc(C(=S)N2CCOCC2)cc1)c1ccccc1[N+](=O)[O-] | i | 42 | i | i | i | i | 37
COc1ccc(CCNC(=O)Oc2ccccc2)cc1OC | i | i | i | i | i | i | nt
COc1ccc(OCC(=O)Nc2ccccc2N2CCCCC2)cc1 | i | i | i | i | i | i | nt
c1ccc(N/N=C(\Cc2ncc[nH]2)c2ccccc2)cc1 | i | i | i | i | i | i | nt
CC(C)(C)N(NS(=O)(=O)c1ccc(F)cc1)c1ccccc1 | i | i | i | i | i | i | nt
CCn1ccc(C(=O)Nc2cccc(Cl)c2)n1 | i | i | i | i | i | i | nt
Cc1ccccc1-c1n[nH]c(=S)n1Cc1ccccc1 | i | 40 | i | i | i | i | i
CC1(C)CN(C(=S)Nc2ccc(F)cc2F)C1=O | i | i | i | i | i | i | nt
CC(C)COC(=O)n1c(=O)oc2cc(S(=O)(=O)N3CCCCC3)ccc21 | i | 41.0 | nt | i | i | i | 38.3
CCN1CCN(C(=O)/C=C/c2c(F)cccc2Cl)CC1 | i | i | i | i | i | i | nt
Cc1cc(C)cc(C(=O)NCC(=O)NNC(=O)CSc2ccccc2F)c1 | i | i | i | i | i | nt | nt
COc1cc2c(=O)n(CCC(=O)NCC3CCCO3)c(=O)n(CC(=O)Nc3ccc(C)cc3)c2cc1OC (centres undefined) | i | i | i | i | i | i | nt
CCN(CC)S(=O)(=O)c1ccc(N/N=C/c2ccc(O)cc2)nc1 | i | 42 | i | i | i | i | 34
